Many of the other results were omitted from the sample, so the strongest signals are more common in it than they were.
Tests used:
Assay in all cases: glycan array binding signal (z-score within array); higher = stronger binding
Details in all cases: glycan notation: IUPAC condensed, linker removed; mutation: D325N
[1] = biological target: Fuc(a1-2)[Gal(a1-3)]Gal(b1-4)[Fuc(a1-3)]GlcNAc
Summary of the method: (§1)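 The binding signal is a Z-score computed within each array and averaged over linkers. Arrays of the same protein sequence at different concentrations or buffers were also averaged together. Data originate from 3228 arrays in the Consortium for Functional Glycomics database, kept only where the protein sequence was available.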

[2] = biological target: Fuc(a1-3)[Gal3S(b1-4)]Glc6S
Summary of the method: as §1

[3] = biological target: Gal(a1-2)Gal
Summary of the method: as §1

[4] = biological target: Gal(a1-3)Gal(b1-3)GlcNAc
Summary of the method: as §1

[5] = biological target: Gal(a1-3)Gal(b1-4)Glc
Summary of the method: as §1

[6] = biological target: Gal(b1-3)[Neu5Ac(b2-6)]GalNAc
Summary of the method: as §1

[7] = biological target: Gal(b1-4)GlcNAc(b1-3)Gal(b1-4)[Fuc(a1-3)]GlcNAc(b1-3)Gal(b1-4)[Fuc(a1-3)]GlcNAc
Summary of the method: as §1

[8] = biological target: Gal(b1-4)GlcNAc(b1-6)Gal(b1-4)GlcNAc(b1-6)GalNAc
Summary of the method: as §1

[9] = biological target: Gal(b1-4)GlcNAc(b1-6)GalNAc
Summary of the method: as §1

[10] = biological target: Gal(b1-4)GlcNAc(b1-6)[Gal(b1-3)]GalNAc
Summary of the method: as §1

[11] = biological target: GlcNAc(b1-3)Gal(b1-4)Glc
Summary of the method: as §1

[12] = biological target: GlcNAc(b1-6)Gal(b1-4)GlcNAc
Summary of the method: as §1

[13] = biological target: Man(a1-2)Man(a1-2)Man(a1-3)Man
Summary of the method: as §1

[14] = biological target: Man(a1-2)Man(a1-3)[Man(a1-2)Man(a1-6)]Man
Summary of the method: as §1

[15] = biological target: Man(a1-2)Man(a1-3)[Man(a1-2)Man(a1-6)]Man(a1-6)[Man(a1-2)Man(a1-2)Man(a1-3)]Man
Summary of the method: as §1

[16] = biological target: Man(a1-2)Man(a1-6)[Man(a1-3)]Man(a1-6)[Man(a1-2)Man(a1-2)Man(a1-3)]Man
Summary of the method: as §1

[17] = biological target: Man(a1-3)[Man(a1-6)]Man(a1-6)[Man(a1-3)]Man
Summary of the method: as §1

[18] = biological target: Man(a1-3)[Man(a1-6)]Man(a1-6)[Man(a1-3)]Man(b1-4)GlcNAc(b1-4)GlcNAc
Summary of the method: as §1

[19] = biological target: Neu5Ac(a2-3)Gal(b1-3)GlcNAc
Summary of the method: as §1

[20] = biological target: Neu5Ac(a2-3)Gal(b1-4)[Fuc(a1-3)]GlcNAc(b1-3)Gal(b1-4)GlcNAc
Summary of the method: as §1

[21] = biological target: Neu5Ac(a2-3)GalNAc(b1-4)GlcNAc
Summary of the method: as §1

[22] = biological target: Neu5Ac(a2-6)Gal
Summary of the method: as §1

[23] = biological target: Neu5Ac(a2-6)Gal(b1-4)Glc
Summary of the method: as §1

[24] = biological target: Neu5Ac(a2-6)GalNAc
Summary of the method: as §1

[25] = biological target: Neu5Ac(a2-8)Neu5Ac(a2-8)Neu5Ac
Summary of the method: as §1

B1: Surfactant Protein D (Human); Neck + Carbohydrate Recognition Domain (NCRD) (Homo sapiens) (protein)
chain: MLLFLLSALVLLTQPLGYLEAEMKTYSHRTMPSACTLVMCSSVESGLPGRDRDGREGPRGEKGDPGLPGAAGQAGMPGQAGPVGPKGDNGSVGEPGPKGDTGPSGPPGPPGVPGPAGREGALGKQGNIGPQGKPGPKGEAGPKGEVGAPGMQGSAGARGLAGPKGERGVPGERGVPGNTGAAGSAGAMGPQGSPGARGPPGLKGDKGIPGDKGAKGESGLPDVASLRQQVEALQGQVQHLQAAFSQYKKVELFPNGQSVGEKIFKTAQFVKPFTEAQLLCTQAGGQLASPRSAAENAALQQLVVAKNEAAFLSMTDSKTEGKFTYPTGESLVYSNWAPGEPNDNGGSEDCVEIFTNGKWNDRACGEKRLVVCEF
glycan array binding signal (z-score) [1]: -0.1 | glycan array binding signal (z-score) [2]: -0.117 | glycan array binding signal (z-score) [3]: -0.109 | glycan array binding signal (z-score) [4]: -0.169 | glycan array binding signal (z-score) [5]: -0.123 | glycan array binding signal (z-score) [6]: -0.139 | glycan array binding signal (z-score) [7]: -0.105 | glycan array binding signal (z-score) [8]: -0.132 | glycan array binding signal (z-score) [9]: -0.138 | glycan array binding signal (z-score) [10]: -0.128 | glycan array binding signal (z-score) [11]: -0.118 | glycan array binding signal (z-score) [12]: -0.138 | glycan array binding signal (z-score) [13]: 2.18 | glycan array binding signal (z-score) [14]: 1.77 | glycan array binding signal (z-score) [15]: 9.38 | glycan array binding signal (z-score) [16]: 8.54 | glycan array binding signal (z-score) [17]: 11.2 | glycan array binding signal (z-score) [18]: 0.338 | glycan array binding signal (z-score) [19]: -0.127 | glycan array binding signal (z-score) [20]: -0.114 | glycan array binding signal (z-score) [21]: -0.148 | glycan array binding signal (z-score) [22]: -0.148 | glycan array binding signal (z-score) [23]: -0.153 | glycan array binding signal (z-score) [24]: -0.129 | glycan array binding signal (z-score) [25]: -0.163

From the supplement of paper PMC8728848
